NS1 inh – influenza NS1 inhibition; Potency, µM (titrated, usually from 46.1 µM), inactives show at the top dose activity, positive = more growth; 270,000 tested, 0.4% active; calls by dose curve; note: potency is the fitted concentration of half-maximal effect; actives are rising curves; nearly all actives have a fitted effect of over 50% in size
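Growth recovery, yeast-based: influenza A NS1 expressed in S. cerevisiae causes slow growth, and suppressors are detected by OD600. The parent strain without NS1 is used as positive control.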
Cycloheximide cs – counter-screen for Shiga toxin inhibitors: cycloheximide protein synthesis inhibition; max response, %; 300,000 tested, 12% active; cell reporter, cycloheximide protein synthesis inhibition counterscreen; in the data active = max response mostly above about 13%, no sharp cut-off; inactive = mostly below about 14%; note: read at 38.3 µM for the half of the compounds with a filed dose; 0% is about no effect
LmPK inh – inhibitors of Leishmania mexicana pyruvate kinase. Q27686. purified LmPK, Kinase-Glo ATP luminescence, 1 h. Potency, µM (doses to about 57.5 µM), without a hit: top-dose activity change, negative = inhibition, usual class: inhibitors. 290,000 tested, 0.37% active. AID 1721; note: potency is the fitted concentration of half-maximal effect; % is set by controls: 0 for no effect and ±100 for the full control effect
Target sequence (Q27686 whole entry, looked up): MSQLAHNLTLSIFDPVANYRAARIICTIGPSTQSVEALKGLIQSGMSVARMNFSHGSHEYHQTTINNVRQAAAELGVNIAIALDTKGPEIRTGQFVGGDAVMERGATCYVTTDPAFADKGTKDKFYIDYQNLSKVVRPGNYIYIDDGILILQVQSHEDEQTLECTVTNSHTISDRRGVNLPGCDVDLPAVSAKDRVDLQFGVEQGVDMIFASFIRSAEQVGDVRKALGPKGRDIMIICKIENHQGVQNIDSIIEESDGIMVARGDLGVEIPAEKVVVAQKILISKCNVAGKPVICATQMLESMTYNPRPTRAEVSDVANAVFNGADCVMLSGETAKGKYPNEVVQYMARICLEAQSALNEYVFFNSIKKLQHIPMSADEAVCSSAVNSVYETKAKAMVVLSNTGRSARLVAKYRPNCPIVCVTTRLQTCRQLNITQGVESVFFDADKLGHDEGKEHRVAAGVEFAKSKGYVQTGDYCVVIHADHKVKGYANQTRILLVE
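ATP generated from ADP (0.1 mM) and PEP (0.5 mM) by 0.1 nM LmPK over 1 h at room temperature (pH 7.2 imidazole buffer) was detected by coupled luciferase luminescence. Values were normalized to uninhibited and no-enzyme wells.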
TbPYK inhibitor – inhibitors of Trypanosoma brucei pyruvate kinase | Potency, µM (top dose mostly 76.8 µM), without a hit: at the highest dose activity, negative = inhibition, actives largely listed as inhibitors | TbPYK enzyme, Kinase-Glo Plus ATP luminescence, 45 min | 410,000 tested, 0.12% active | Q57TT1; note: potency is the fitted concentration of half-maximal effect; % is set by controls: 0 for no effect and ±100 for the full control effect; nearly all actives have a fitted effect of over 50% in size
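Luminescent Kinase-Glo Plus end-point after 45 min room-temperature reaction of T. brucei pyruvate kinase started with 130 uM ADP (final). Buffer TEA 50 mM pH 7.2 with KCl, MgCl2, BSA, Tween-20; titration-based qHTS with fitted concentration-effect curves.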
Shiga inhibitor – blocks Shiga toxin action in Vero cells; Vero cells, Shiga toxin protein synthesis inhibition reporter; inhibition, % at 38.7 µM; 290,000 tested, 9.2% active; in the data active = inhibition mostly above about 28%, no sharp cut-off; inactive = mostly below about 43%; note: 0% is about no effect
SARS PLpro yeast – SARS-CoV PLP inhibition in yeast | S. cerevisiae expressing SARS-CoV PLpro, growth rescue | Potency, µM (doses to about 32.9 µM), inactives show at the highest dose activity, positive = growth rescue, most hits filed as activators | 330,000 tested, 0.19% active; calls by dose curve; note: potency is the fitted concentration of half-maximal effect; 0% is about no effect; nearly all actives have a fitted effect of over 55% in size
* marks the source's active call; other numbers are inactive results; ? = inconclusive; . = not tested or not shown. Shown is part of a subset that was picked to be rich in hits. Unless noted, calls come from the whole dose curve; as a rule, active = well fitted curve in the direction sought with a large enough effect; inconclusive = small, poorly fitted or top-dose-only effect, or another doubt; inactive = no such curve, though single readings can be large; an effect the other way counts as inactive or inconclusive.

SMILES	NS1 inh	Cycloheximide cs	LmPK inh	TbPYK inhibitor	Shiga inhibitor	SARS PLpro yeast
COc1ccc(C(=O)O/N=C(\N)c2ccc(Br)cc2)cc1	-64%	62*	0%	-12%	82*	-8%
CCOc1ccccc1C(=O)Nc1nnc(C(C)C)s1	-9%	6	8%	0%	14	2%
O=C(Nc1c(C(=O)c2ccccc2)oc2ccccc12)c1ccc(F)cc1	.	.	.	-4%	.	.
Clc1ccc(CSc2ncn(-c3ccccc3)n2)cc1	-5%	31*	2%	2%	-7	-30%
Cc1ccccc1NC(=O)CSc1nnc(-c2cccc(Cl)c2)o1	.	.	.	1%	.	.
O=C(Nc1ccc(-c2nc3ccccc3o2)c(O)c1)c1cc(-n2cnnc2)ccc1Cl	?	6	2%	2%	15	0%
COc1ccccc1C(=O)NCCC(=O)NCCOc1ccc(C)cc1	.	.	.	-12%	.	.
CN(C)c1ccc(/C=C(\C#N)C(=O)NCc2ccco2)cc1	0%	50*	-6%	.	85*	3%
CCOC(=O)c1ccc(NC(=O)N2CCc3ccccc3C2)cc1	-50%	30*	3%	8%	19	-10%
